# PubChem BioAssay (EPA / NIEHS)
# Records with an inconclusive call do not appear. Calls of active or inactive are those of the source. The calls were made as follows, unless noted: active = hit-call score of the fitted dose curve at least 0.9, where 1 is the maximum; inactive = score below 0.9.
# Test: CCTE_Padilla_ZF_144hpf_TERATOSCORE: (Legacy) CCTE's 144 Hour Post-fertilization zebrafish Assay Teratoscore, Padilla Lab (AID 2283679);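 as to AC50: zebrafish embryos with chorions exposed by immersion from 6-8 hpf to 5 dpf with daily renewal; teratogenicity score from eye scoring of death hatching and malformations at 144 hpf; higher score means more developmental defects relative to DMSO baseline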
# How it was run: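 Larvae scored by eye at 144 hpf for death, hatching and malformations after a day in clean Hanks'. Before that, daily-renewed exposure at 80 uM (0.4% DMSO, 26C) from roughly 6-8 hpf through 5 dpf, 4 embryos per chemical.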
Compound,AC50,outcome
CCCCCCCc1ccc(O)cc1,6.11 µM (active),
CCCCN(CCCC)SN(C)C(=O)Oc1cccc2c1OC(C)(C)C2,6.04 µM (active),
ClC1=C(Cl)C2(Cl)C3C(Cl)C(Cl)CC3C1(Cl)C2(Cl)Cl (stereo not given),9.16 µM (active),
[N-]=[N+]=[N-],,inactive
CC(C)(C)c1ccc(O)cc1,57.8 µM (active),
ClC(Cl)c1ccccc1,14.7 µM (active),
c1ccc2c(c1)Nc1ccccc1S2,14.2 µM (active),
CCOP(=S)(OCC)SCSCC,,inactive
O=P(Oc1ccccc1)(Oc1ccccc1)Oc1ccccc1,6.17 µM (active),
CCOP(=S)(Oc1ccc([N+](=O)[O-])cc1)c1ccccc1 (stereo not given),1.19 µM (active),
CCC(C)(C)c1ccc(O)cc1,14.2 µM (active),
O=C(O)C(Cl)Cl,,inactive
CCCN(CCC)c1c([N+](=O)[O-])cc(C(C)C)cc1[N+](=O)[O-],16.2 µM (active),
CCNc1nc(Cl)nc(NC(C)(C)C)n1,,inactive

# Test: STM_H9_OrnithineISnorm_perc: Stemina devTOX quickPredict H9 human embryonic stem cell (hESC)-based Assay for Ornithine (ORN) Metabolite Biomarker, Normalized (AID 2283712);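 also: ornithine released into spent medium during last day measured by mass spectrometry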
# How it was run: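 Cells: undifferentiated H9 hESC. Dosing: 72 h, media replaced every 24 h. Sample: final 24-h conditioned media, 40% acetonitrile. Read: UPLC-HRMS ornithine area vs 13C standard, % DMSO control.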
Compound,AC50,outcome
CCC1(c2ccccc2)C(=O)N=C(O)NC1=O (stereo not given),0.0967 µM (active),
Cc1ccc(N)cc1N,89.7 µM (active),
O=C(O)C1C(C(=O)O)C2(Cl)C(Cl)=C(Cl)C1(Cl)C2(Cl)Cl (stereo not given),,inactive
O=[N+]([O-])c1ccccc1,,inactive
CCOC(=O)c1ccccc1C(=O)OCC,,inactive
COCCOCCO,,inactive
c1ccc2c(c1)Nc1ccccc1S2,,inactive
O=P(Oc1ccccc1)(Oc1ccccc1)Oc1ccccc1,,inactive
CCC(C)(C)c1ccc(O)cc1,78.2 µM (active),
O=C(O)C(Cl)Cl,,inactive

# Test: STM_H9_CystineISnorm_perc: Stemina devTOX quickPredict H9 human embryonic stem cell (hESC)-based Assay for Cystine (CYSS) Metabolite Biomarker, Normalized (AID 2283713)
# How it was run: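 Secreted cystine was measured by UPLC-HRMS in H9 hESC medium after 72h compound exposure with 24-hourly replenishment. Values are standard-normalized areas relative to 0.1% DMSO.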
row,Compound,outcome
1,CCC1(c2ccccc2)C(=O)N=C(O)NC1=O (stereo not given),inactive
2,Cc1ccc(N)cc1N,inactive
3,O=C(O)C1C(C(=O)O)C2(Cl)C(Cl)=C(Cl)C1(Cl)C2(Cl)Cl (stereo not given),inactive
4,O=[N+]([O-])c1ccccc1,inactive
5,CCOC(=O)c1ccccc1C(=O)OCC,inactive
6,COCCOCCO,inactive
7,c1ccc2c(c1)Nc1ccccc1S2,inactive
8,O=P(Oc1ccccc1)(Oc1ccccc1)Oc1ccccc1,inactive
9,CCC(C)(C)c1ccc(O)cc1,inactive
10,O=C(O)C(Cl)Cl,inactive

# Test: STM_H9_OrnCyssISnorm_ratio: Stemina devTOX quickPredict H9 human embryonic stem cell (hESC)-based Assay for Ornithine (ORN):Cystine (CYSS) Ratio (AID 2283714; active = hit-call score of the fitted dose curve at least 0.9, where 1 is the maximum)
# How it was run: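 Steps: H9 hESCs in pluripotent state dosed 72h, medium plus compound renewed every 24h; conditioned medium from the final 24h deproteinized in 40% acetonitrile; ORN and CYSS quantified by UPLC-HRMS with C13 spike-ins; ratio relative to vehicle.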
Compound,outcome,AC50
CCC1(c2ccccc2)C(=O)N=C(O)NC1=O (stereo not given),inactive,
Cc1ccc(N)cc1N,,65.8 µM (active)
COCCOCCO,inactive,
c1ccc2c(c1)Nc1ccccc1S2,inactive,
CCC(C)(C)c1ccc(O)cc1,,40.1 µM (active)
O=C(O)C(Cl)Cl,inactive,
